This is part of a sample that, as a whole, favours compounds with a hit. Of some 83,000 tested, about 20% had one in any assay.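 A percent growth of 40 corresponds to 60% growth inhibition; 0 means no net growth; -100 means all cells died. Active threshold: below 10.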 Values without a mark were called inactive. Active and inactive are the calls of the source.
What was measured:
Assay in all cases: NCI-60 one-dose screen, 48 h (100 = growth as untreated, 0 = no growth, -100 = all killed)
Settings in all cases: 10 µM unless noted
NCI-H23 lung = tested on: NCI-H23 lung
NCI-H226 lung = tested on: NCI-H226 lung
NCI-H322M lung = tested on: NCI-H322M lung
HOP-62 NSCLC = tested on: HOP-62 NSCLC
NCI-H460 lung = tested on: NCI-H460 lung
HOP-92 NSCLC = tested on: HOP-92 NSCLC
NCI-H522 lung = tested on: NCI-H522 lung
A549/ATCC NSCLC = tested on: A549/ATCC NSCLC
786-0 renal = tested on: 786-0 renal
COLO 205 colon = tested on: COLO 205 colon

Row | SMILES | growth (NCI-H23 lung) | growth (NCI-H226 lung) [%] | growth (NCI-H322M lung) [%] | growth (HOP-62 NSCLC) | growth (NCI-H460 lung) | growth (HOP-92 NSCLC) | growth (NCI-H522 lung) | growth (A549/ATCC NSCLC) [%] | growth (786-0 renal) | growth (COLO 205 colon)
1 | O=C(c1ccc(-c2ccccc2)cc1)c1ccc([N+](=O)[O-])cc1 | 103% | 98.5 | 115 | 111% | 109% | 90.6% | 89.5% | 114 | 99.9% | 111%
2 | Cc1ccc(C(C(N)=O)C(C(N)=O)c2ccccc2)cc1 (stereo not given) | 111% | 109 | 121 | 111% | 112% | 99.5% | 102% | 95.3 | 102% | 115%
3 | CCCCC[C@@H]1Cc2cc(O)c(C(=O)O)c3c2[C@H](C[C@]2(OC[C@@H](CC(=O)[C@@](C)(CC)C(=O)OC)[C@@H]2C)O3)O1 | 112% | 92.1 | 105 | 117% | 109% | 113% | 117% | 107 | 108% | 145%
4 | COc1ccc(-c2nc(SCC(C)C)nc(N/N=C\c3ccc(F)cc3)c2C#N)cc1 | 97.4% | 81.4 | 67.7 | 109% | 25.7% | 89.9% | 107% | 69.9 | 83% | 94.8%
5 | CC(C)(C)c1cc(-c2nc3ccc(N4CCN(S(C)(=O)=O)CC4)cc3[nH]2)cc(C(C)(C)C)c1O | 96.2% | 91.9 | 100 | 76.7% | 90.6% | 85.6% | 78.1% | 83.4 | 101% | 101%
6 | Cc1ccccc1/C=C1\CN(C(=O)OC(C)(C)C)C/C(=C\c2ccccc2C)C1=O | 8.22% (active) | 42.2 | 80.9 | 48.2% | -38.3% (active) | 82.6% | 20.8% | 49.1 | 25.8% | -28.5% (active)
7 | CN1CCN(c2ccc(NC(=O)c3cncnc3Nc3ccc(OCc4ccccn4)c(Cl)c3)cc2)CC1 | 70.1% | 70.2 | 62.2 | 3.8% (active) | 27.8% | 45.7% | 55.4% | 25.9 | -82.4% (active) | -3.55% (active)
8 | Brc1ccc(-n2cc(-c3nn[nH]n3)c(-c3cccs3)n2)cc1 | 92.9% | 80.2 | 91.9 | 91.3% | 105% | 88.2% | 88% | 89.1 | 96.6% | 117%
9 | CCN1C(=O)N(CC)C2C1NN=c1s/c(=C\c3cccc([N+](=O)[O-])c3)c(=O)n12 (stereo not given) | 36.4% | 58.2 | 45.5 | 40% | 5.14% (active) | 55.2% | -4.92% (active) | 20.2 | 25% | 1.16% (active)
10 | COc1cc(C(=O)n2nc(N3CCN(C)CC3)c3cc(N)ccc32)cc(OC)c1OC | 38.3% | 47.6 | 58.6 | 32.5% | 38.8% | 43% | -7.31% (active) | 65.3 | 24.7% | 107%
11 | CCCCN[C@H]1CC[C@@]2(C)[C@@H](CC[C@@]3(C)[C@H]2[C@H](O)C[C@H]2/C(=C(\CCC=C(C)C)C(=O)OC)[C@@H](OC(C)=O)C[C@@]23C)[C@@H]1C | 90.5% | 98 | 97.2 | 103% | 100% | 86.5% | 93% | 103 | 99.2% | 104%
12 | Fc1ccc(-c2nn(-c3ccccc3)cc2-c2nc3ccccc3o2)cc1 | 65.8% | 84.4 | 107 | 48.7% | 37.5% | 91.2% | 82.3% | 55.3 | 88.3% | 140%
13 | N#Cc1c(N)nnn1Cc1cc(=O)oc2c1ccc1ccccc12 | 93.2% | 83.9 | 102 | 101% | 101% | 87.8% | 78.1% | 91.1 | 102% | 112%
14 | CCCCCCCCCCCCCCCCCCOc1ccccc1CC(=O)OCC[N+]1(C)CCCC1 | 8.45% (active) | 13.4 | 68.1 | 53.5% | 27.5% | 32.7% | 6.85% (active) | 23 | 57.5% | 9.44% (active)
15 | C=C1C(=O)O[C@H]2[C@H]1CC/C(COC(=O)N[C@H]1C[C@H](O[C@H]3C[C@](O)(C(=O)CO)Cc4c(O)c5c(c(O)c43)C(=O)c3c(OC)cccc3C5=O)O[C@@H](C)[C@H]1O)=C\CC[C@@]1(C)O[C@@H]21 | 91.1% | 58.2 | 98.7 | 78.7% | 63.4% | -5.4% (active) | -50.2% (active) | 77.2 | 43.1% | 36.2%
16 | CN(C)c1ccc(/C=C/C(=O)c2ccc(-n3cc(CN4CCN(c5cc6c(cc5F)c(=O)c(C(=O)O)cn6C5CC5)CC4)nn3)cc2)cc1 | 80.3% | 81.7 | 77.5 | 67.3% | 32.5% | 50.3% | 48.5% | 82.2 | 33.2% | 105%
17 | COC(=O)c1cc(-c2ccccc2)[nH]c1N/N=C/c1c(Cl)cccc1Cl | 14.2% | 37.9 | 34.6 | -28.2% (active) | -3.25% (active) | 10.5% | -41.9% (active) | 21.7 | 9.31% (active) | 12.5%
18 | O=[N+]([O-])c1ccc(-c2nc(N3CCOCC3)c3c4c(sc3n2)CCCC4)cc1 | 88.8% | 85 | 96.3 | 82.4% | 107% | 111% | 79.3% | 95.7 | 93% | 90.9%
19 | Cc1ccc(C2=Nc3c(N)ncnc3NC(c3ccc4c(c3)OCO4)C2)cc1 (stereo not given) | 74.3% | 85.1 | 102 | 64.5% | 42.4% | 8.52% (active) | 47.2% | 56.4 | 80.8% | 37.3%
20 | O=C1/C(=C/c2cccs2)SC(=S)N1CCCN1CCOCC1 | 96.7% | 95.5 | 94.7 | 111% | 99% | 23% | 71.5% | 93.2 | 92.7% | 111%
21 | O=C(CCC(=O)N/N=C/c1ccccc1O)N/N=C/c1ccccc1O | 61.2% | 61.8 | 29.3 | 36.2% | 44.4% | 57.1% | 51.8% | 62.6 | 69.7% | 35.4%
22 | CCc1ccc(C(=O)/C=C/C23c4ccccc4C(c4ccccc42)C2C(=O)NC(=O)C23)cc1 (stereo not given) | 15.9% | 42.3 | 15.8 | -3.98% (active) | 5.14% (active) | -17% (active) | -12.6% (active) | 21.5 | -12.8% (active) | -25.9% (active)
23 | N#Cc1c(-c2ccc(Cl)cc2)nc(NN=Cc2cccc(O)c2)nc1N1CCOCC1 | 100% | 92.9 | 86.3 | 87.8% | 77.9% | 63.3% | 74.8% | 72.7 | 64.3% | 85.7%
24 | COc1ccc(-c2nnc3n(C)c(=O)c4ccccc4n23)cc1N | 46.6% | 70.1 | 39.5 | 23.3% | 13.6% | 49.9% | 18.8% | 28.6 | 23% | -22.2% (active)
25 | Cc1nnc(-n2c(O)cc(=O)n(-c3ccccc3)c2=S)nc1/C=C/c1ccc(N(C)C)cc1 | 60.9% | 61.2 | 50.5 | 39.2% | 62.4% | 43.7% | 19.2% | 51.2 | 49.5% | 39.7%
26 | CCOC(=O)c1cnc2ccccc2c1Cl | 96.9% | 99.2 | 122 | 99.6% | 93% | 70.4% | 92.1% | 104 | 94.3% | 96.2%
